Assay results as given in PubChem BioAssay (NCI).
Compounds without any hit were thinned out: in the full panel of roughly 79,000, 15% have a hit. Activity calls are given as the source filed them. No stated cut-off is given here; in the data, active means growth inhibition above about 70%; inactive means the rest.

Experiments:
[1] = NCI Yeast Anticancer Drug Screen. Data for the wt2 strain (AID 169);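 further: 0% = growth of vehicle-treated yeast cultures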; details: S. cerevisiae wt2 strain growth inhibition, active compounds read high
Procedure, shortened: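 This strain belongs to a panel of yeast strains with defined genetic alterations in DNA damage repair or cell cycle control. Compounds are applied, and growth inhibition is measured against vehicle-treated cultures.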

[2] = NCI Yeast Anticancer Drug Screen. Data for the mlh1 strain (AID 171);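 further: 0% = growth of vehicle-treated control cultures of the same strain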; details: S. cerevisiae mlh1 strain growth inhibition, active compounds read high
Procedure, shortened: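 Growth of the mutant yeast strain after compound exposure, expressed as inhibition relative to vehicle-only controls.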

[3] = NCI Yeast Anticancer Drug Screen. Data for the sgs1 strain (AID 173);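 further: 0% = growth of vehicle-only control cultures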; details: S. cerevisiae sgs1 mutant, active compounds read high
Procedure, shortened: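 Growth of a yeast strain bearing a defined genetic alteration is measured after compound treatment. Inhibition is expressed relative to vehicle-only controls.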

[4] = NCI Yeast Anticancer Drug Screen. Data for the mlh1 rad18 strain (AID 175); details: S. cerevisiae mlh1 rad18 strain growth inhibition, active compounds read high
Procedure, shortened: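 Read-out is yeast growth inhibition, calculated against vehicle-only controls. The compound was applied to a strain engineered with DNA damage repair alterations.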

[5] = NCI Yeast Anticancer Drug Screen. Data for the rad18 strain (AID 177); details: S. cerevisiae rad18 mutant growth inhibition, active compounds read high
Procedure, shortened: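 Growth of the mutant yeast strain after compound exposure, normalised to vehicle-only cultures.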

[6] = NCI Yeast Anticancer Drug Screen. Data for the rad52 strain (AID 147);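 further: 0% = growth of vehicle-treated control cultures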; details: S. cerevisiae rad52 mutant growth inhibition, active compounds read high
Procedure, shortened: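 Compounds are applied to a genetically defined yeast strain lacking normal DNA damage repair, and inhibition of growth is expressed relative to cultures given vehicle only.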

[7] = NCI Yeast Anticancer Drug Screen. Data for the wt1 strain (AID 149);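 further: 0% = growth of vehicle-treated wt1 cultures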; details: S. cerevisiae wt1 strain (SPY 50644) growth inhibition, active compounds read high
Procedure, shortened: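 Using yeast strain wt1, compound-induced growth inhibition was determined against vehicle-treated cultures.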

[8] = NCI Yeast Anticancer Drug Screen. Data for the rad50EPP+ strain (AID 151);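 further: 0% = growth of vehicle-treated control cultures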; details: S. cerevisiae rad50 mutant strain, active compounds read high
Procedure, shortened: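 Compounds were applied to the rad50EPP+ yeast strain, which bears a defined DNA repair alteration, and growth inhibition was determined relative to vehicle-treated cultures.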

[9] = NCI Yeast Anticancer Drug Screen. Data for the mgt1 strain (AID 153); details: S. cerevisiae mgt1 mutant growth inhibition, active compounds read high
Procedure, shortened: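 Strain: mgt1 yeast, one of a set carrying defined DNA damage repair or cell cycle control alterations. Compound-treated growth compared with vehicle.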

[10] = NCI Yeast Anticancer Drug Screen. Data for the rad50 strain (AID 155);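 further: 0% = growth of vehicle-only cultures of the same strain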; details: S. cerevisiae rad50 strain growth inhibition, active compounds read high
Procedure, shortened: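 Relative growth inhibition (compound vs vehicle) was measured in yeast with a defined repair-gene alteration.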

[11] = NCI Yeast Anticancer Drug Screen. Data for the mec2-1 strain (AID 157); details: S. cerevisiae mec2-1 strain, active compounds read high
Procedure, shortened: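 Strain: mec2-1 (DNA repair/cell cycle alteration). Compound exposure, then growth measured; inhibition expressed relative to vehicle.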

[12] = NCI Yeast Anticancer Drug Screen. Data for the rad14 strain (AID 159);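 further: 0% = growth of vehicle-treated control cultures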; details: S. cerevisiae rad14 strain growth inhibition, active compounds read high
Procedure, shortened: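 Screen for anticancer potential: a yeast strain altered in DNA damage repair is grown with compound, and reduced growth is quantified against vehicle controls.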

[13] = NCI Yeast Anticancer Drug Screen. Data for the sgs1 mgt1 strain (AID 161);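 further: 0% = growth of cultures given vehicle only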; details: S. cerevisiae sgs1 mgt1 strain, active compounds read high
Procedure, shortened: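 Inhibition of yeast growth, normalised to vehicle-treated controls, is reported for a strain bearing genetic alterations in DNA damage repair.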

[14] = NCI Yeast Anticancer Drug Screen. Data for the CLN2oe strain (AID 163);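 further: 0% = growth of vehicle-only control cultures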; details: S. cerevisiae CLN2oe strain, active compounds read high
Procedure, shortened: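 Growth of a genetically modified yeast strain is measured after compound exposure and compared with cultures given vehicle alone.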

[15] = NCI Yeast Anticancer Drug Screen. Data for the cln2 rad14 strain (AID 165);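 further: 0% = growth equal to vehicle treated cultures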; details: S. cerevisiae cln2 rad14 strain, active compounds read high
Procedure, shortened: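 Compounds are applied to the cln2 rad14 yeast strain, and growth is then compared with that of vehicle-treated cultures to give inhibition.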

[16] = NCI Yeast Anticancer Drug Screen. Data for the bub3 strain (AID 167); details: S. cerevisiae bub3 mutant strain, active compounds read high
Procedure, shortened: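 Screening used yeast with an engineered genetic alteration affecting cell cycle control. Compound-exposed cultures were compared with vehicle cultures, and reduced growth was taken as inhibition.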

[17] = at 5.0 µM (retest, dose inferred, filed as 0.5)
[18] = at 50.0 µM (retest, dose inferred, filed as 5.0)

Measured: growth inhibition

c1ccc2c(c1)N=C1CCCC3CCCC123 (centres undefined)
inactive: [1]; at 1.2 µM 1% | [1]; at 3.7 µM 2% | [1]; at 11.0 µM 3% | [1]; at 33.0 µM -1% | [2]; at 1.2 µM 6% | [2]; at 3.7 µM 3% | [2]; at 11.0 µM 3% | [2]; at 33.0 µM 3% | [3]; at 1.2 µM -1% | [3]; at 3.7 µM 9% | [3]; at 11.0 µM 12% | [3]; at 33.0 µM 16% | [4]; [17] -133% | [4]; [18] 12% | [5]; at 1.2 µM -2% | [5]; at 3.7 µM -3% | [5]; at 11.0 µM 0% | [5]; at 33.0 µM -6%
active: [1]; at 100.0 µM 98% | [2]; at 100.0 µM 97% | [3]; at 100.0 µM 99% | [4]; at 50.0 µM 90.8% | [5]; at 100.0 µM 98%

CCCCCCCN1C(=O)c2ccccc2C1=O
inactive: [6]; at 1.2 µM -1% | [6]; at 3.7 µM -1% | [6]; at 11.0 µM -3% | [6]; at 33.0 µM 11% | [6]; at 100.0 µM 28% | [7]; at 1.2 µM 0% | [7]; at 3.7 µM -1% | [7]; at 11.0 µM -1% | [7]; at 33.0 µM -1% | [7]; at 100.0 µM 0% | [8]; at 1.2 µM 0% | [8]; at 3.7 µM -1% | [8]; at 11.0 µM 8% | [8]; at 33.0 µM 25% | [8]; at 100.0 µM 35% | [9]; at 1.2 µM -7% | [9]; at 3.7 µM -6% | [9]; at 11.0 µM -5% | [9]; at 33.0 µM 9% | [9]; at 100.0 µM 31% | [10]; at 1.2 µM -2% | [10]; at 3.7 µM 5% | [10]; [17] -17% | [10]; at 11.0 µM 7% | [10]; at 33.0 µM 26% | [10]; [18] 3% | [10]; at 100.0 µM 22% | [11]; at 1.2 µM -5% | [11]; at 3.7 µM -8% | [11]; [17] -10% | [11]; at 11.0 µM -27% | [11]; at 33.0 µM -6% | [11]; [18] 11% | [11]; at 50.0 µM 53.2% | [11]; at 100.0 µM -11% | [12]; at 1.2 µM -1% | [12]; at 3.7 µM -10% | [12]; at 11.0 µM 4% | [12]; at 33.0 µM 13% | [12]; at 100.0 µM 2% | [13]; [17] -14% | [13]; [18] 19% | [13]; at 50.0 µM 67.8% | [14]; at 1.2 µM -1% | [14]; at 3.7 µM -2% | [14]; at 11.0 µM -4% | [14]; at 33.0 µM -6% | [14]; at 100.0 µM -11% | [15]; [17] -7% | [15]; [18] -8% | [15]; at 50.0 µM 30.6% | [16]; at 1.2 µM 3% | [16]; at 3.7 µM -4% | [16]; [17] -17% | [16]; at 11.0 µM 28% | [16]; at 33.0 µM 36% | [16]; [18] 34% | [16]; at 100.0 µM 37% | [1]; at 1.2 µM -2% | [1]; at 3.7 µM -1% | [1]; at 11.0 µM 0% | [1]; at 33.0 µM 11% | [1]; at 100.0 µM 45% | [2]; at 1.2 µM -12% | [2]; at 3.7 µM -6% | [2]; at 11.0 µM -19% | [2]; at 33.0 µM -19% | [2]; at 100.0 µM 1% | [3]; at 1.2 µM 0% | [3]; at 3.7 µM -1% | [3]; at 11.0 µM 2% | [3]; at 33.0 µM 14% | [3]; at 100.0 µM 44% | [4]; [17] -31% | [4]; [18] 56% | [5]; at 1.2 µM -1% | [5]; at 3.7 µM -5% | [5]; at 11.0 µM -1% | [5]; at 33.0 µM 13% | [5]; at 100.0 µM 28%
active: [10]; at 50.0 µM 83.9% | [16]; at 50.0 µM 73.8% | [4]; at 50.0 µM 86.6%

CC1=CC(=C(c2ccc(N)c(C)c2)c2ccc(N)c(C)c2)C=CC1=N
inactive: [6]; at 1.2 µM 24% | [6]; at 3.7 µM 41% | [6]; at 11.0 µM 47% | [6]; at 33.0 µM 64% | [7]; at 1.2 µM 8% | [7]; at 3.7 µM 9% | [7]; at 11.0 µM 7% | [7]; at 33.0 µM 6% | [8]; at 1.2 µM 8% | [8]; at 3.7 µM 17% | [8]; at 11.0 µM 23% | [8]; at 33.0 µM 30% | [9]; at 1.2 µM -2% | [9]; at 3.7 µM 7% | [9]; at 11.0 µM 12% | [9]; at 33.0 µM 39% | [10]; at 1.2 µM 21% | [10]; at 3.7 µM 10% | [10]; [17] 20% | [10]; at 11.0 µM 18% | [10]; at 33.0 µM 22% | [11]; at 1.2 µM 1% | [11]; at 3.7 µM 5% | [11]; [17] 18% | [11]; at 11.0 µM 3% | [11]; at 33.0 µM 37% | [12]; at 1.2 µM 0% | [12]; at 3.7 µM 2% | [12]; at 11.0 µM -2% | [12]; at 33.0 µM 19% | [13]; [17] 30% | [14]; at 1.2 µM 19% | [14]; at 3.7 µM 36% | [14]; at 11.0 µM 41% | [14]; at 33.0 µM 50% | [15]; [17] 9% | [16]; at 1.2 µM 12% | [16]; at 3.7 µM 26% | [16]; [17] 18% | [16]; at 11.0 µM 29% | [16]; at 33.0 µM 54% | [1]; at 1.2 µM -33% | [1]; at 3.7 µM -20% | [1]; at 11.0 µM -31% | [2]; at 1.2 µM 7% | [2]; at 3.7 µM 10% | [2]; at 11.0 µM 14% | [2]; at 33.0 µM 55% | [3]; at 1.2 µM 5% | [3]; at 3.7 µM 19% | [3]; at 11.0 µM 18% | [3]; at 33.0 µM 51% | [4]; [17] 51% | [5]; at 1.2 µM 2% | [5]; at 3.7 µM 20% | [5]; at 11.0 µM 20% | [5]; at 33.0 µM 35%
active: [6]; at 100.0 µM 97% | [7]; at 100.0 µM 90% | [8]; at 100.0 µM 83% | [9]; at 100.0 µM 97% | [10]; [18] 87% | [10]; at 50.0 µM 85.2% | [10]; at 100.0 µM 96% | [11]; [18] 97% | [11]; at 50.0 µM 89.6% | [11]; at 100.0 µM 96% | [12]; at 100.0 µM 97% | [13]; [18] 79% | [13]; at 50.0 µM 83.7% | [14]; at 100.0 µM 97% | [15]; [18] 75% | [15]; at 50.0 µM 74.5% | [16]; [18] 97% | [16]; at 50.0 µM 89.8% | [16]; at 100.0 µM 96% | [1]; at 33.0 µM 75% | [1]; at 100.0 µM 97% | [2]; at 100.0 µM 96% | [3]; at 100.0 µM 95% | [4]; [18] 94% | [4]; at 50.0 µM 84.8% | [5]; at 100.0 µM 96%
